Screens: PubChem, several laboratories
This is a sample that favours compounds with a hit; in the whole collection about 27% have one here.
CYP2C19 act = activators of human cytochrome P450 2C19 | recombinant CYP2C19, luciferin-H EGE luminescence; hits give high values; 0 = fully inhibited enzyme, 1 = untreated enzyme | activation factor at 5 µM | 96,000 tested, under 10 active | AID 1025 | P33261;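 active = activation factor of at least 2 at 5 µM in the primary screen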;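 note: 0 = wells with 2.5 mM tranylcypromine and 1 = vehicle-only wells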
Target sequence (P33261 whole entry, looked up): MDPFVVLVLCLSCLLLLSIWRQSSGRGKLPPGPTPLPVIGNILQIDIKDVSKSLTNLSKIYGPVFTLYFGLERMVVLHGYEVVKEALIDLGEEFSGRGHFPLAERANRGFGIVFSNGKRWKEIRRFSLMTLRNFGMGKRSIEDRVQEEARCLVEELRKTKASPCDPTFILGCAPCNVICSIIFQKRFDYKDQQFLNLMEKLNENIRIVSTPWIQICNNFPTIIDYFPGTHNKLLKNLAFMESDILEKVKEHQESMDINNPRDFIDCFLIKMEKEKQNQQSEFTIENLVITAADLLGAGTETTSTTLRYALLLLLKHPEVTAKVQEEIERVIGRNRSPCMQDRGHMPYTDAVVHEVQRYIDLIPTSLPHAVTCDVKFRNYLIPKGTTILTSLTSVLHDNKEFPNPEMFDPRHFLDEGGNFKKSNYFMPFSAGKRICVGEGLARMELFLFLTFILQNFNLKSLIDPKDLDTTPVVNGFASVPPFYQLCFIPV
CYP2C9 inhib = blocks human cytochrome P450 2C9 | P11712 | CYP2C9 Supersomes, luciferin-H conversion, luminescence | inhibition, % at 5 µM | actives 20% (n = 96,000);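 active = blocking of liver enzyme CYP2C9 beyond about 50% at 5 µM, limit read from the data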
CYP2C19 inhib = inhibitors of human CYP2C19. P33261. CYP2C19 Supersomes, luciferin-H EGE luminescence, 30 min. actives 21% (n = 96,000). AID 778. inhibition, % at 5 µM;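 active = CYP2C19 inhibition above a set limit at 5 µM in the primary screen, cut at about 50% in these data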;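 note: plate controls were negative control wells for no effect and 2.5 mM tranylcypromine positive control for full effect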
Cav3 T inh = inhibitors of human Cav3.2 T-type calcium channel | O95180 | Cav3.2-expressing cells, Fluo-4 calcium fluorescence FDSS; hits give low values | B-score at 10 µM | actives 4% (n = 100,000) | AID 449739;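 active = single-dose well whose peak fluorescence ratio is a statistical outlier from its plate by either plate-standardised score or position-corrected B-score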
CYP2C9 act = increases human cytochrome P450 2C9 activity | activation factor at 5 µM | actives 1.4% (n = 96,000) | recombinant CYP2C9, luciferin-H conversion, luminescence; hits give high values; factor 1 = untreated enzyme, 0 = blocked;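 active = activation factor of 2 or more for CYP2C9 at a 5 µM dose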;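 note: 0 = sulfaphenazole-blocked wells and 1 = vehicle-only wells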
Starred values were filed as active, the others as inactive.

For O=C(NCc1ccc2c(c1)OCO2)Oc1ccccc1 the results were CYP2C19 act 0.3, CYP2C9 inhib 13, CYP2C19 inhib 74*, Cav3 T inh -0.03 and CYP2C9 act 0.9.
For COc1ccc(C(C)(C)C)cc1NC(=O)c1ccoc1C the results were CYP2C19 act 0.4, CYP2C9 inhib 39, CYP2C19 inhib 62*, Cav3 T inh -3.1 and CYP2C9 act 0.6.
For CCc1nnc(NC(=O)CSc2nccn2-c2cccc(C)c2C)s1 the results were CYP2C19 act 0.7, CYP2C9 inhib 53*, CYP2C19 inhib 27, Cav3 T inh -2.9 and CYP2C9 act 0.5.
`CCOc1ccc(S(=O)(=O)NCC(=O)N(C)Cc2cccnc2)cc1` gave CYP2C19 act 0.7, CYP2C9 inhib -2, CYP2C19 inhib 29, Cav3 T inh 0.056 and CYP2C9 act 1.
For Cc1ccc(S(=O)(=O)NCC(=O)NCc2ccncc2)cc1 the results were Cav3 T inh 0.42.
`O=C(N1CCN=C1SCc1cccnc1)C12CC3CC(CC(C3)C1)C2` gave CYP2C19 act 0.2, CYP2C9 inhib 9, CYP2C19 inhib 83*, Cav3 T inh 1.3 and CYP2C9 act 0.9.
`O=C1CN(C(=O)CSc2nnc(-c3ccccc3)n2Cc2ccc3c(c2)OCO3)c2ccccc2N1` gave CYP2C19 act 0.4, CYP2C9 inhib 37, CYP2C19 inhib 63*, Cav3 T inh -0.52 and CYP2C9 act 0.6.
Cc1ccc(NC(=O)c2ccc(F)c(S(=O)(=O)N3CCOCC3)c2)cc1F was read as CYP2C19 act 0.9, CYP2C9 inhib 32, CYP2C19 inhib 8, Cav3 T inh -0.0071 and CYP2C9 act 0.7.
`CC1CCN(C(=O)COC(=O)[C@H](C)NS(=O)(=O)/C=C/c2ccccc2)CC1` gave CYP2C19 act 0.6, CYP2C9 inhib -64, CYP2C19 inhib 37, Cav3 T inh -5.9* and CYP2C9 act 1.6.
`C=C(C)CSC1=C(C#N)C(c2ccccc2Cl)CC(=O)N1` (stereo unspecified) gave CYP2C19 act 0.4, CYP2C9 inhib 70*, CYP2C19 inhib 58*, Cav3 T inh -2 and CYP2C9 act 0.3.
O=C(CCn1c(=O)[nH]c2ccsc2c1=O)N1CCN(c2cccc(Cl)c2)CC1 was read as CYP2C19 act 0.6, CYP2C9 inhib 71*, CYP2C19 inhib 38, Cav3 T inh -5.9* and CYP2C9 act 0.3.
`Cc1ccc(O)c(C(=O)c2cc(C#N)c(=O)n(CC3CCCO3)c2)c1` (stereo unspecified) gave CYP2C19 act 0.3, CYP2C9 inhib 47, CYP2C19 inhib 66*, Cav3 T inh 1 and CYP2C9 act 0.5.
Screening NC(=O)CC(NC(=S)NCc1ccccc1)C(=O)O (stereo unspecified) returned CYP2C19 act 1, CYP2C9 inhib 9, CYP2C19 inhib 2, Cav3 T inh 0.33 and CYP2C9 act 0.9.
Screening Cc1cc(C)cc(N(CC(=O)N2CCOCC2)S(=O)(=O)c2ccccc2)c1 returned Cav3 T inh -0.16.
For c1ccc(OCCOc2ccccc2-c2nnco2)cc1 the results were CYP2C19 act 0.1, CYP2C9 inhib 75*, CYP2C19 inhib 91*, Cav3 T inh 0.092 and CYP2C9 act 0.2.
For Cc1c(C=O)c2ccccc2n1CC(=O)N1CCc2ccccc2C1 the results were Cav3 T inh 1.2.
`Cc1nn(-c2ccccc2)c(C)c1NC(=O)COc1ccc2ccccc2c1` gave CYP2C19 act 0.3, CYP2C9 inhib -24, CYP2C19 inhib 74*, Cav3 T inh -1.8 and CYP2C9 act 1.2.
Screening COc1cc2nc(=S)n3[nH]c(CCn4nc(C)cc4C)nc3c2cc1OC returned CYP2C19 act 0.7, CYP2C9 inhib 44, CYP2C19 inhib 30, Cav3 T inh 0.32 and CYP2C9 act 0.6.
Clc1ccccc1CSc1nnc(-c2ccncc2)o1 was read as CYP2C19 act 0.1, CYP2C9 inhib 90*, CYP2C19 inhib 95*, Cav3 T inh -0.0056 and CYP2C9 act 0.1.
Screening CCCC(=O)Nc1ccc(C(=O)NNC(=O)c2ccccc2Br)cc1 returned CYP2C19 act 0.9, CYP2C9 inhib 22, CYP2C19 inhib 8, Cav3 T inh -3.6 and CYP2C9 act 0.8.
For COc1ccc(OC)c(S(=O)(=O)Nc2c(F)cccc2F)c1 the results were CYP2C19 act 0.7, CYP2C9 inhib -20, CYP2C19 inhib 26, Cav3 T inh 1.4 and CYP2C9 act 1.2.
Screening CCCCOc1ccc(CSc2n[nH]c(C)n2)cc1 returned CYP2C19 act 0.6, CYP2C9 inhib 28, CYP2C19 inhib 38, Cav3 T inh -0.55 and CYP2C9 act 0.7.
`O=C(Nc1ccon1)c1cccc(S(=O)(=O)N2CCCC2)c1` gave CYP2C19 act 0.7, CYP2C9 inhib 16, CYP2C19 inhib 34, Cav3 T inh -1.2 and CYP2C9 act 0.8.
CC(C)C(=O)Nc1nnc(CSCc2ccccc2F)s1 was read as CYP2C19 act 0.3, CYP2C9 inhib 42, CYP2C19 inhib 70*, Cav3 T inh 0.019 and CYP2C9 act 0.6.
`CSc1ccccc1NC(=O)CN(Cc1ccccc1)S(C)(=O)=O` gave CYP2C19 act 0.8, CYP2C9 inhib 23, CYP2C19 inhib 24, Cav3 T inh -0.2 and CYP2C9 act 0.8.
CC(=O)c1ccc(NC(=O)c2cnn3c(C(F)F)cc(C4CC4)nc23)cc1 was read as Cav3 T inh -0.11.
For O=C(Cc1ccsc1-c1ccccc1)NO the results were CYP2C19 act 0.9, CYP2C9 inhib -17, CYP2C19 inhib 12, Cav3 T inh -1.3 and CYP2C9 act 1.2.
Cc1ccc(-c2cc(C(=O)NCC3CCCO3)no2)cc1 (stereo unspecified) was read as CYP2C19 act 0.6, CYP2C9 inhib -12, CYP2C19 inhib 44, Cav3 T inh 0.4 and CYP2C9 act 1.1.
For c1ccc(Nc2nn[nH]n2)cc1 the results were CYP2C19 act 1.1, CYP2C9 inhib -13, CYP2C19 inhib -12, Cav3 T inh 0.39 and CYP2C9 act 1.1.
For Cc1cccc(C)c1NC(=O)c1ccc(-n2cnnn2)cc1 the results were CYP2C19 act 0.7, CYP2C9 inhib 10, CYP2C19 inhib 34, Cav3 T inh 0.39 and CYP2C9 act 0.9.
CCOc1cc(C=O)ccc1OCCCN1C(=O)NC(C)(C)C1=O was read as CYP2C19 act 0.3, CYP2C9 inhib 31, CYP2C19 inhib 68*, Cav3 T inh 0.82 and CYP2C9 act 0.7.
Screening Oc1ccc(Br)cc1CN1CCCCCCC1 returned CYP2C19 act 0.4, CYP2C9 inhib -9, CYP2C19 inhib 57*, Cav3 T inh 0.67 and CYP2C9 act 1.1.
